Source: PubChem
tim10-1 inh: growth inhibitors of tim10-1 mutant yeast, primary screen, luminescence, uHTS | S. cerevisiae tim10-1 ts strain growth, BacTiter-Glo, 24 h | inhibition, % at 20 µM | actives 2.2% (n = 330,000);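 active = inhibition of at least 40%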;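 note: mutant grown at 25 °C; 0% = DMSO wells with yeast and 100% = wells holding no yeast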
NALP3 yeast inh: NALP3 inflammasome inhibitors in reconstituted yeast, primary screen, luminescence, uHTS. Yeast reconstituted NLRP3/ASC/caspase-1, beta-gal luminescence, 24 h. inhibition, % at 10 µM. actives 0.39% (n = 330,000);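 active = inhibition of 50% or more; inactive = inhibition below 50%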;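 note: plate controls were induced DMSO wells for no effect and uninduced yeast grown without galactose for full effect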
CR mimetic SO: reduction of superoxide in aged yeast, primary screen, HTS | S. cerevisiae aged cells, superoxide DHE fluorescence; stronger effect = lower value | superoxide response (% of plate mean), % at 10 µM | actives 0.18% (n = 330,000) | AID 2690, 2010;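 active = superoxide response under a set limit, about three screen SD below normal, cut at about 65% in these data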;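 note: yeast aged for seven days with compound at 30 °C before DHE staining; 100% = average MFI of all compound-treated wells on the plate with controls excluded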
TIM10 inh: growth inhibitors of isogenic TIM10 control yeast, primary screen, counter-screen for tim10-1 yeast inhibitor project, luminescence, uHTS; actives 1.4% (n = 330,000); S. cerevisiae TIM10 strain growth, BacTiter-Glo luminescence, 24 h; AID 463195, 2010; inhibition, % at 10 µM;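 active = inhibition of 40% or more at the single tested concentration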;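 note: wild-type TIM10 isogenic control strain grown at permissive 25 °C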
tim23-1 inh: growth inhibitors of tim23-1 mutant yeast, primary screen, luminescence, uHTS | actives 1.3% (n = 330,000) | S. cerevisiae tim23-1 growth, BacTiter-Glo luminescence, 24 h | AID 463212, 2010 | inhibition, % at 20 µM;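 active = growth inhibition of the mutant yeast at or above 50%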;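 note: temperature-sensitive mutant grown at 25 °C; plate controls were DMSO-treated mutant yeast for no effect and medium wells lacking yeast for full effect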
tim10-1 conf: growth inhibitors of tim10-1 mutant yeast, confirmation, single concentration, luminescence, S. cerevisiae | shares compounds with tim10-1 inh | S. cerevisiae tim10-1 ts strain growth, BacTiter-Glo, 24 h | inhibition, % at 20 µM | actives 56% (n = 7,400);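 active = inhibition of yeast growth at or above a set limit in either of two repeat tests at 20 µM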;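 note: tim10-1 mutant grown at permissive 25 °C to find synthetic lethal compounds; 0% = DMSO yeast wells and 100% = medium wells without yeast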
tim10 confirm: growth inhibitors of wild-type TIM10 yeast, confirmation, counter-screen for tim10-1 synthetic lethality project, single concentration, luminescence, S. cerevisiae | shares compounds with TIM10 inh | S. cerevisiae tim10 strain growth, BacTiter-Glo luminescence, 24 h | actives 63% (n = 4,600) | inhibition, % at 10 µM;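 active = inhibition of yeast growth at or above a set limit in either of two replicates at 10 µM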;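 note: this counterscreen used the strain with wild-type TIM10; 0% = yeast with DMSO and 100% = medium wells lacking yeast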
tim23-1 confirm: tim23-1 mutant yeast growth inhibitors, confirmation, luminescence, single concentration | actives 83% (n = 4,400) | S. cerevisiae tim23-1 growth, BacTiter-Glo luminescence, 24 h | inhibition, % at 20 µM | shares compounds with tim23-1 inh;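 active = inhibition above about 39% in either of two replicate wells at 20 µM, limit read from the data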;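 note: temperature-sensitive tim23-1 mutant grown at 25 °C; 0% = DMSO wells with yeast and 100% = medium wells without yeast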
* hit, by the source's call; · = not tested or not shown. Hits are enriched below; roughly 3.8% of the tested compounds scored in any of these assays.

SMILES	tim10-1 inh	NALP3 yeast inh	CR mimetic SO	TIM10 inh	tim23-1 inh	tim10-1 conf	tim23-1 confirm	others
Cc1cccc(-n2c(-c3ccco3)n[nH]c2=S)c1	16.4	1.1	92.7	3.2	17.7	·	·
S=c1[nH]ncn1/N=C/c1cccc(Oc2ccccc2)c1	61.2*	36.4	93.8	52.3*	55.9*	45.5*	56.1*	tim10 confirm=-0.3
O=c1nc2s/c(=C\c3ccco3)c(=O)n2nc1Cc1ccc(F)cc1	70.6*	11.2	114.5	78.1*	53.3*	75.6*	-8.2	tim10 confirm=79.6*
COc1ccc(C2CC2/C(C)=N/OC(=O)c2cccs2)cc1 (configuration not stated)	66.2*	29.8	117.5	64.6*	77.8*	44.8*	81.1*	tim10 confirm=86.2*
CCN(CC)c1ccc2c(c1)oc(=O)c1c(Cl)cc(=O)oc12	77.7*	6.4	100.5	88.8*	73.4*	82.0*	81.2*	tim10 confirm=61.0*
CCOC(=O)C1CCN(C2CC(=O)N(c3ccc(OCC)cc3)C2=O)CC1 (configuration not stated)	32.5	16.3	96.6	10.0	21.7	·	·
O=C(CN1CCN(S(=O)(=O)N2CCCCC2)CC1)Nc1ccc(Cl)c(Cl)c1	16.9	16.1	125.5	13.5	26.9	·	·
CC1=NN(c2ccc(Cl)cc2)C(=O)C1C(c1cccc(O)c1)c1c(C)[nH]n(-c2ccc(Cl)cc2)c1=O (configuration not stated)	48.0*	2.8	108.6	37.4	57.1*	28.9	51.4*
N/C(=N\OC(=O)c1ccc2c(c1)OCO2)c1cccc(Br)c1	67.9*	15.3	107.5	92.5*	78.2*	48.2*	87.8*	tim10 confirm=95.8*
CC(C)(C)N1CC(C(=O)Nc2cccc(Cl)c2Cl)CC1=O (configuration not stated)	17.9	18.1	123.7	-7.5	19.4	·	·
CCOC(=O)c1cnc(-n2nc(C)cc2C)nc1NC	14.4	21.0	102.8	-33.3	19.8	·	·
COc1ccc(-n2nc(C(=O)NCC(=O)NCCCN3CC(C)CC(C)C3)c3ccccc3c2=O)cc1OC (configuration not stated)	-6.9	-2.5	97.3	5.1	-1.9	·	·
N/C(=N\OC(=O)c1ccc2c(c1)OCO2)c1cccnc1	13.7	-10.5	95.3	5.2	9.9	·	·
COC(=O)c1ccc2c(c1)C(C)(C)C(/C=C/c1ccccc1O)=[N+]2C	65.1*	45.0	121.0	56.5*	65.9*	57.2*	71.3*	tim10 confirm=53.0*
COc1ccccc1-n1nc(C)c(-c2ccccc2)c1N	6.5	8.4	93.7	-6.7	6.4	·	·
COc1ccc(NC(=O)Cc2c(F)cccc2Cl)cc1	-21.5	27.4	108.6	-1.2	10.6	·	·
CC(C)(C)[C@H](N)C(=O)N[C@H]1CCC2C3CC=C4C[C@@H](O)CC[C@]4(C)C3CC[C@@]21C (some centres not stated)	34.3	8.4	74.1	22.0	41.0	·	·
CN1CCN(c2ccccc2NC(=O)c2ccc(-c3cccc([N+](=O)[O-])c3)o2)CC1	·	·	93.0	·	·	·	·
Cc1ccc(C2CC(c3cccs3)=NN2C(=O)CSC2=NN3CCCC(=O)N=C3S2)cc1 (configuration not stated)	50.5*	10.3	92.7	44.5*	56.8*	43.8*	60.0*	tim10 confirm=39.9*
Nc1cccc2c1C(=O)N(C(=O)/C=C/c1cccc(F)c1)C2=O	69.4*	-11.0	85.1	50.2*	81.9*	59.3*	86.7*	tim10 confirm=39.5*
O=C(Oc1ccc(Br)cc1C(=S)N1CCOCC1)c1ccc([N+](=O)[O-])cc1[N+](=O)[O-]	71.2*	3.0	80.9	68.0*	67.4*	77.4*	84.4*	tim10 confirm=78.0*
Cc1sc(NC(=O)CSc2nnc(C)c(=O)[nH]2)c(C#N)c1C	-3.2	0.8	96.7	-6.4	4.2	·	·
N#Cc1cc(-c2ccccc2)[nH]c1-c1nccc2ccccc12	41.6*	12.4	118.7	23.0	50.8*	18.0	44.4*
COCC(=O)N1CCC(Oc2ccc(C(=O)NC3CCOC(C)(C)C3)cc2)CC1 (configuration not stated)	-1.2	5.1	99.7	14.2	18.1	·	·
CCSc1nnc(-c2ccc(Cl)cc2)c2ccccc12	9.7	6.3	99.2	12.0	21.8	·	·
SMILES	tim10-1 inh	NALP3 yeast inh	CR mimetic SO	TIM10 inh	tim23-1 inh	tim10-1 conf	tim23-1 confirm	others
O=C(Nc1ccccc1Cl)c1ccc([N+](=O)[O-])o1	49.9*	24.1	111.1	48.0*	67.1*	55.7*	67.7*	tim10 confirm=56.8*
c1ccc2c(c1)OCC(c1nnc3sc(-c4ccc5c(c4)OCO5)nn13)O2 (configuration not stated)	42.1*	-30.0	114.2	47.8*	26.9	27.6	·	tim10 confirm=12.6
COC(=O)c1cccc(NC(=O)c2cccs2)c1C	6.5	11.1	101.4	-11.5	3.2	·	·
Cc1nn(Cc2ccc(C(=O)N3CCCC3)o2)c(C)c1[N+](=O)[O-]	-26.9	15.1	·	-1.4	-14.1	·	·
CCCn1nc(NC(=O)c2cccs2)c2cc3ccc(C)cc3nc21	-4.2	21.0	98.2	-3.2	-2.4	·	·
CC(=O)Oc1ccc(N2C(=O)C3C(C2=O)C2(C)C=CC3(C)O2)cc1 (configuration not stated)	55.5*	-11.6	90.7	83.2*	2.2	92.7*	·	tim10 confirm=87.4*
Oc1c(N=Nc2ccccn2)ccc2ccccc12	72.1*	19.6	95.3	41.5*	52.8*	53.2*	75.6*	tim10 confirm=46.0*
O=C(C#Cc1ccccc1)c1ccc([N+](=O)[O-])cc1	43.4*	-39.5	·	54.5*	-95.3	8.9	·	tim10 confirm=-24.9
CC1CC(C)(C)N2C(=O)C(=C(C#N)C#N)c3cccc1c32 (configuration not stated)	70.7*	19.4	110.1	54.4*	70.0*	68.0*	82.0*	tim10 confirm=42.6*
O=C1c2ccccc2-c2onc3ccc(Oc4ccccc4)c1c23	75.7*	41.4	110.8	56.5*	77.2*	59.2*	85.2*	tim10 confirm=68.2*
Fc1ccc(OCCOCCN2CCNCC2)cc1	-10.4	8.7	101.2	-7.4	-9.8	·	·
CCOC(=O)C1CCN(C(=O)Cc2ccccc2OC)CC1	-19.5	11.6	93.1	-6.3	-5.0	·	·
Cc1ccc(NC(=O)CS(=O)CC(=O)Nc2ccccc2-c2ccc(C)o2)cc1 (configuration not stated)	45.4*	5.3	109.2	29.5	50.2*	28.4*	46.7*
